Counter-ions that a name gives are not always drawn.
What was measured:
[1] = system: Staphylococcus aureus MW2 delta-mecA (mecA-); assay: normalized GFP fluorescence (growth of mecA- strain) (fraction of control range); higher = more growth of mecA- strain; conditions: compound concentration: 150 uM; cefoxitin: subinhibitory; fluorescent label: GFP
Method in brief: (§1)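 S. aureus MW2 cells, pre-induced, were used as a 1:1 mix of a DsRed strain carrying the gene and a GFP strain lacking it, in LB with a subinhibitory antibiotic dose set each day. At 5 µL/well they were placed onto 150 μM compound (1.5% DMSO) in 1536-well plates, one replicate, and kept unshaken for 20 h at 37 °C, 90% humidity. After DsRed (540/590) and GFP (485/520) reads scaled per plate to single-strain control medians, plates with high untreated ratios and rows with DsRed/GFP >10 were excluded.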

[2] = system: Staphylococcus aureus MW2 (mecA+); assay: normalized DsRed fluorescence (growth of mecA+ strain) (fraction of control range); higher = more growth of mecA+ strain; conditions: compound concentration: 150 uM; cefoxitin: subinhibitory; fluorescent label: DsRed
Method in brief: as §1

Row | Structure (SMILES) | normalized GFP fluorescence [1] | normalized DsRed fluorescence [2]
1 | CN1C(=O)OC(C)(C)C1=O | 0.0459 | 1.31
2 | NCCCCCC(=O)O | 0.967 | 0.727
3 | CCOC(=O)O[C@]1(C(=O)OCCl)CC[C@H]2[C@@H]3CCC4=CC(=O)C=C[C@]4(C)[C@H]3[C@@H](O)C[C@@]21C [Loteprednol etabonate] | 0.281 | 0.603
4 | COc1cc(OC)c(C(=O)CCCN2CCCC2)c(OC)c1 [Buflomedil HCl] | 0.4 | 0.499
5 | O=C([O-])C(O)[C@H](O)[C@@H](O)[C@H](O)[C@H](O)CO.O=C([O-])C(O)[C@H](O)[C@@H](O)[C@H](O)[C@H](O)CO.[Ca+2] (stereo partly drawn) | 0.35 | 0.718
6 | CC(C)NCC(O)COc1ccc(CC(N)=O)cc1 (stereo not drawn) | 0.323 | 0.749
7 | CCc1ccc(CCOc2ccc(CC3SC(=O)NC3=O)cc2)nc1 (stereo not drawn) | 0.499 | 0.952
8 | Cc1cc2c(cc1CC(=O)c1sccc1S(=O)(=O)Nc1onc(C)c1Cl)OCO2 | 0.251 | 0.293
9 | CC1CCC(NC(=O)N(CCCl)N=O)CC1 (stereo not drawn) | 0.55 | 0.439
10 | O=C(c1ccccc1)c1ccc2n1CCC2C(=O)O (stereo not drawn) | 0.247 | 0.711
11 | Cc1ccc(Nc2c(F)cccc2Cl)c(CC(=O)O)c1 | 0.0553 | 0.183
12 | CN(C)CCCN1c2ccccc2Sc2ccc(C(F)(F)F)cc21 | -0.00501 | 1.49
13 | COc1cc2c3cc1Oc1cc(ccc1O)C[C@@H]1c4c(cc(OC)c(O)c4Oc4ccc(cc4)C[C@@H]3N(C)CC2)CC[N+]1(C)C | 0.357 | 0.607
14 | CCN1CC(CCN2CCOCC2)C(c2ccccc2)(c2ccccc2)C1=O (stereo not drawn) | 0.294 | 0.634

From the supplement of paper PMC7695840
